For 39 compounds, Potency and activity change, negative = cytotoxicity results are on record in PubChem BioAssay (Tox21).

The structures appear in SMILES notation. Results filed as inconclusive are left out. Where a call stands in place of a potency, no number is given. Calls of active or inactive are those of the source. The call rests on the fitted dose curve.
Further: nearly all actives have a fitted effect of over 45% in size.
Potency means the concentration at half of the fitted maximal effect.

A short description of one test: p53 small molecule agonists, cell-based qHTS assay with rat liver microsomes: qHTS cell viability counter screen (AID 1963580). To be noted: p53RE-bla HCT-116 + rat microsomes, ATP viability, 16 h; series mostly up to 66 µM. An outline of the steps: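 p53RE-bla HCT-116 cells (4,000/well) rested 5 h at 37 C, then given Tox21 compounds in DMSO with rat liver microsomes (0.5 mg/mL final) plus NADPH (0.5 mg/mL final) for 16 h at 37 C. Viability read by CellTiter-Glo luminescence after 30 min at room temperature.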
For `C=COC(C)=O`, the Potency entry is “inactive”.

Consider `CCCCCl`, for which the Potency result was “inactive”.

On to `OC(c1ccc(F)cc1)(c1cncnc1)c1ccccc1Cl` (centres undefined), for which the Potency result is “inactive”.

For `NNCCO`, the Potency result was “inactive”.

In the case of `C[N+]1(C)[C@@H]2CC[C@H]1CC(OC(=O)C(CO)c1ccccc1)C2` (some centres undefined), the Potency result was “inactive”.

Take `O=CC(Br)(Br)Br`: the Potency result is “inactive”.

`Nc1c(Br)cc(Br)c2c1C(=O)c1ccccc1C2=O`: the activity change, negative = cytotoxicity was -8.42% [at 13.5 µM] (inactive).

As for `Cc1nnc2n1-c1sc(CCC(=O)N3CCOCC3)cc1C(c1ccccc1Cl)=NC2`, the Potency result was “inactive”.

With `O=Cc1ccc2c(c1)OCO2`, the Potency result is “inactive”.

`CCN(CC)C(=S)[S-].CCN(CC)C(=S)[S-].[Zn+2]`: the Potency is 1.61 µM (active).

Take `CC(Oc1cccc(Cl)c1)C(=O)O` (centres undefined): the Potency entry is “inactive”.

For the compound `N#CC(CCc1ccc(Cl)cc1)(Cn1cncn1)c1ccccc1` (centres undefined), the Potency entry was “inactive”.

Turning to `CCCSP(=S)(OCC)Oc1ccc(Cl)cc1Cl` (centres undefined), the Potency result is “inactive”.

On to `CCC(CC)(CNC(=O)CCCO)c1cccc(OC)c1`, for which the Potency result was “inactive”.

On to `CC(C)(C)c1cc([N+](=O)[O-])cc([N+](=O)[O-])c1O`, for which the Potency entry was “inactive”.

Turning to `Cc1cnc2c(C(=O)O)c(Cl)ccc2c1`, the Potency result is “inactive”.

With `CC[C@H](C)[C@H]1O[C@]2(C=C[C@@H]1C)C[C@@H]1C[C@@H](C/C=C(\C)[C@@H](O[C@H]3C[C@H](OC)[C@@H](O[C@H]4C[C@H](OC)[C@@H](O)[C@H](C)O4)[C@H](C)O3)[C@@H](C)/C=C/C=C3\CO[C@@H]4[C@H](O)C(C)=C[C@@H](C(=O)O1)[C@]34O)O2`, the Potency result was “inactive”.

For `CC[C@@H](CO)NC(=O)[C@@H]1C=C2c3cccc4[nH]cc(c34)C[C@H]2N(C)C1`, the Potency result was “inactive”.

On to `CC(C)C(=O)Cl`, for which the Potency result is “inactive”.

As for `O=[Se]=O`, the Potency entry is “inactive”.

For the compound `CCOCn1c(-c2ccc(Cl)cc2)c(C#N)c(Br)c1C(F)(F)F`, the Potency is 22.9 µM (active).

For `O=C(N[C@H]1N=C(c2ccccc2F)c2cccc3c2N(CC3)C1=O)c1cc2ccccc2[nH]1`, the Potency entry was “inactive”.

In the case of `N#Cc1cc(I)c(O)c(I)c1`, the Potency was 45.8 µM (active).

Turning to `CCC1(C2=NCCN2)Cc2ccccc2O1` (centres undefined), the Potency result was “inactive”.

For `ClSC(Cl)(Cl)Cl`, the Potency result was “inactive”.

Turning to `CCOP(=S)(OCC)Oc1cc(C)nc(N(CC)CC)n1`, the Potency entry was “inactive”.

`C[C@@H]1CC2=CC(=O)CC[C@@H]2[C@H]2CC[C@@]3(C)[C@@H](CC[C@]3(C)O)[C@@H]21`: the Potency result was “inactive”.

In the case of `CC(Cc1ccccc1)NCc1ccccc1Cl` (centres undefined), the Potency entry was “inactive”.

Consider `CC(C)(C)c1ccc(CSc2cnn(C(C)(C)C)c(=O)c2Cl)cc1`, for which the Potency entry was “inactive”.

In the case of `CNN`, the Potency entry was “inactive”.

Turning to `C=C1C[C@@H]2[C@H](CC[C@]3(C)C(=O)CC[C@@H]23)[C@@]2(C)C=CC(=O)C=C12`, the Potency entry is “inactive”.

As to `C=CCOC(C)=O`, the Potency result is “inactive”.

For `Cc1ccc(-c2c(Cl)nc(C#N)n2S(=O)(=O)N(C)C)cc1`, the Potency result was “inactive”.

Consider `FC(F)OC(F)(F)C(F)Cl` (centres undefined), for which the Potency entry was “inactive”.

A further test is described as follows: p53 small molecule agonists, cell-based qHTS assay: qHTS cell viability counter screen (AID 1963581). To be noted: p53RE-bla HCT-116 viability, ATP luminescence, 16 h; series mostly up to 66 µM. An outline of the steps: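 Compounds are pinned onto HCT-116 p53RE-bla cells and left 16 h at 37 C. Following the reporter FRET read, ATP is quantified by CellTiter-Glo luminescence after 30 min at room temperature.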
`C=COC(C)=O`: the Potency entry is “inactive”.

With `OC(c1ccc(F)cc1)(c1cncnc1)c1ccccc1Cl` (centres undefined), the Potency result is “inactive”.

On to `CCOC(=O)OC1=C(c2cc(C)ccc2C)C(=O)NC12CCC(OC)CC2` (centres undefined), for which the Potency result was “inactive”.

For the compound `NNCCO`, the Potency entry is “inactive”.

As to `C[N+]1(C)[C@@H]2CC[C@H]1CC(OC(=O)C(CO)c1ccccc1)C2` (some centres undefined), the Potency result is “inactive”.

Take `O=CC(Br)(Br)Br`: the Potency entry was “inactive”.

For the compound `Nc1c(Br)cc(Br)c2c1C(=O)c1ccccc1C2=O`, the activity change, negative = cytotoxicity was 13.4% [at 13.5 µM] (inactive).

For the compound `O=S(=O)(Cl)c1ccccc1`, the Potency result was “inactive”.

For `CCN(CC)C(=S)[S-].CCN(CC)C(=S)[S-].[Zn+2]`, the Potency is 4.54 µM (active).

As for `N#CC(CCc1ccc(Cl)cc1)(Cn1cncn1)c1ccccc1` (centres undefined), the Potency entry was “inactive”.

In the case of `CCCSP(=S)(OCC)Oc1ccc(Cl)cc1Cl` (centres undefined), the Potency entry was “inactive”.

Regarding `CCC(CC)(CNC(=O)CCCO)c1cccc(OC)c1`, the Potency entry was “inactive”.

As for `Cc1cnc2c(C(=O)O)c(Cl)ccc2c1`, the Potency entry is “inactive”.

Consider `CC[C@H](C)[C@H]1O[C@]2(C=C[C@@H]1C)C[C@@H]1C[C@@H](C/C=C(\C)[C@@H](O[C@H]3C[C@H](OC)[C@@H](O[C@H]4C[C@H](OC)[C@@H](O)[C@H](C)O4)[C@H](C)O3)[C@@H](C)/C=C/C=C3\CO[C@@H]4[C@H](O)C(C)=C[C@@H](C(=O)O1)[C@]34O)O2`, for which the Potency was 19.1 µM (active).

Take `CC[C@@H](CO)NC(=O)[C@@H]1C=C2c3cccc4[nH]cc(c34)C[C@H]2N(C)C1`: the Potency result is “inactive”.

As for `CN(C)c1ccc(N)cc1`, the Potency result is “inactive”.

Consider `O=[Se]=O`, for which the Potency entry was “inactive”.

For the compound `CCOCn1c(-c2ccc(Cl)cc2)c(C#N)c(Br)c1C(F)(F)F`, the Potency is 10.2 µM (active).

On to `CCC1(C2=NCCN2)Cc2ccccc2O1` (centres undefined), for which the Potency entry was “inactive”.

`ClSC(Cl)(Cl)Cl`: the Potency entry was “inactive”.

Regarding `CCOP(=S)(OCC)Oc1cc(C)nc(N(CC)CC)n1`, the Potency result was “inactive”.

Regarding `Nc1ccc2c(c1)Cc1ccccc1-2`, the Potency entry is “inactive”.

`C[C@@H]1CC2=CC(=O)CC[C@@H]2[C@H]2CC[C@@]3(C)[C@@H](CC[C@]3(C)O)[C@@H]21`: the Potency result is “inactive”.

`COC(=O)c1ccccc1S(=O)(=O)NC(=O)N(C)c1nc(C)nc(OC)n1`: the Potency entry was “inactive”.

For `CC(Cc1ccccc1)NCc1ccccc1Cl` (centres undefined), the Potency entry is “inactive”.

With `CC(C)(C)c1ccc(CSc2cnn(C(C)(C)C)c(=O)c2Cl)cc1`, the Potency result was “inactive”.

In the case of `CNN`, the Potency entry is “inactive”.

For the compound `C=C1C[C@@H]2[C@H](CC[C@]3(C)C(=O)CC[C@@H]23)[C@@]2(C)C=CC(=O)C=C12`, the Potency result is “inactive”.

For `C=CCOC(C)=O`, the Potency entry was “inactive”.

In the case of `Cc1ccc(-c2c(Cl)nc(C#N)n2S(=O)(=O)N(C)C)cc1`, the Potency result was “inactive”.
